Reference: PubChem BioAssay AID589 (National Center for Advancing Translational Sciences (NCATS), 2007)
Screen size: about 59,000 compounds; about 6,200 (11%) were called active. Inconclusive results (about 9%) are left out. The sample holds actives, similar compounds and a random draw of the others, so the mix is not that of the screen. Cut-off read from the data, not from the text of the source: active = max dye-equivalent concentration above about 10 nM; inconclusive = mostly about 1.1 nM to 9.6 nM; inactive = weaker than that.

Test: qHTS Assay for Spectroscopic Profiling in 4-MU Spectral Region
Conditions: compound autofluorescence, 340/450 nm, 4-MU equivalents; hits give high values
Procedure, shortened: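 Intrinsic fluorescence at 340/450 nm (ex/em) was read after 15 min at room temperature in pH 8.0, 100 mM Tris. Each compound concentration expressed as 4-MU-equivalent concentration from a six-point 4-MU standard series on each plate.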

| SMILES | max dye-equivalent concentration |
| --- | --- |
| O=c1cnc2cnc(Nc3ccccc3)nc2n1Cc1ccc(F)cc1 | inactive |
| Cc1c(NC(=O)c2cccnc2)c(=O)n(-c2ccccc2)n1C | inactive |
| CCN1C(=O)/C(=C2\SC(N3CCCCC3)=NC2=O)c2ccccc21 | 18 nM (active) |
| CCOC(=O)N1CC=C2C(C#N)=C(N)C(C#N)(C#N)[C@H](c3cccs3)[C@H]2C1 | 27 nM (active) |
| CNC(=O)Nc1cc(C(C)(C)C)no1 | inactive |
| COCCCN1C(=O)C(=O)/C(=C(/O)c2ccc3c(c2)CC(C)O3)C1c1cccnc1 (configuration not stated) | inactive |
| CCSc1nc2c(c(=O)[nH]1)C(c1cccnc1)C(C(=O)OC(C)C)=C(C)N2 (configuration not stated) | 10 nM (active) |
| CCOC(=O)c1c(NC(=O)c2cccs2)sc(C)c1C | 190 nM (active) |
| CCOC(=O)N1CCN(C(=O)Cc2ccc(-n3c(=S)[nH]c4ccccc4c3=O)cc2)CC1 | inactive |
| O=C(c1csnn1)N1CCC[C@@]2(CCN(Cc3nccs3)C2)C1 | inactive |
| CCC(CC)C(=O)Nc1cccc(C(=O)N2CCCC2)c1 | inactive |
| CCN(CC)CCCN1C(=O)C(=O)/C(=C(/O)c2c(C)nc3ccccn23)C1c1ccc(C)o1 (configuration not stated) | inactive |
| C=CCN(c1ccc(C(N)=O)cc1)S(C)(=O)=O | inactive |
| CCCC(=O)Nc1ccc2c(c1)nc1n2CCSC1 | inactive |
| O=C(NCc1ccccn1)c1c(O)c2c([nH]c1=O)CCCC2 | inactive |
| CN(CC(=O)NC1CCCCC1)S(=O)(=O)c1ccc(Br)s1 | inactive |
| COc1ccc(CCn2c(NCCCN3CCOCC3)nc3c2c(=O)[nH]c(=O)n3C)cc1 | inactive |
| Cc1ccc(C(=O)OCC(=O)NCc2ccc3c(c2)OCO3)s1 | inactive |
| CCOc1cc(S(=O)(=O)NCc2ccc3c(c2)OCO3)ccc1F | inactive |
| Cc1cc2nc(-c3ccc(NC(=O)c4cccnc4)cc3)oc2cc1C | 15 nM (active) |
| CCOC(=O)c1c(C(C#N)C#N)cc(C)nc1C | inactive |
| CC(=O)N(Cc1cccs1)C1CCOC(C)(C)C1 (configuration not stated) | inactive |

| SMILES | max dye-equivalent concentration |
| --- | --- |
| COc1ccc(Cl)cc1NC(=O)c1oc(C)nc1C | 15 nM (active) |
| Cc1cc(C)cc(N(C(C)C(=O)Nc2c(C)n(C)n(-c3ccccc3)c2=O)S(C)(=O)=O)c1 (configuration not stated) | inactive |
| COCCCNC(=O)c1ccc(CNS(=O)(=O)c2ccc(NC(C)=O)cc2)cc1 | inactive |
| CC12CCC(C(=O)N3CCN(c4ncccn4)CC3)(c3nc4ccccc4nc31)C2(C)C (configuration not stated) | inactive |
| O=c1c(CCc2ccccc2)nc2cncnc2n1C1CC1 | inactive |
| CCCCCCn1c(CN2CCCC(C)C2)nc2c1c(=O)n(C)c(=O)n2C (configuration not stated) | inactive |
| COc1ccccc1N1CCN(C(=O)Cn2nnc(-c3cccs3)n2)CC1 | inactive |
| Cc1ccccc1NC(=O)CNc1ccccc1N1CCCCC1 | inactive |
| COC(=O)c1c(NC(=O)c2cccs2)sc2c1CCCC2 | 90 nM (active) |
| COC(=O)CN(c1cccc(C(C)=O)c1)S(C)(=O)=O | inactive |
| CCOC(=O)C1=C(C)NC(C)=C(C(=O)OCC)C1c1ccccn1 | 290 nM (active) |
| Cc1ccc(S(=O)(=O)NC(=O)NN2C[C@H]3CCC[C@@H]3C2)cc1 | inactive |
| O=c1c(-c2ccc3c(c2)OCCO3)c(C(F)(F)F)oc2cc(O)cc(O)c12 | inactive |
| COC(=O)c1ccc(NCC(=O)c2ccccc2)cc1 | inactive |
| CC1CN(C2CCCCC2)c2nc3c(c(=O)n(C)c(=O)n3C)n2C1 (configuration not stated) | inactive |
| O=C(NCC(F)(F)F)Nc1nnc(C(F)(F)F)s1 | inactive |
| CCOC(=O)N1CCC(NC(=O)CCc2cn(C)c3ccccc23)CC1 | 380 nM (active) |
| CCOC(=O)c1cnc(SCC(=O)NCc2ccco2)nc1N | inactive |
| Cn1c(=O)cc(OCCCC(=O)N2CCN(c3ccccn3)CC2)c2ccccc21 | inactive |
| CCN(Cc1ccncc1)C(=O)c1cccc(S(=O)(=O)N2CCOCC2)c1 | inactive |
| Cc1ccc(NC(=O)C2CCCN(S(=O)(=O)c3c(C)noc3C)C2)c(C)c1 (configuration not stated) | inactive |
| COc1cccc(NC(=O)c2ccccc2SC)c1 | inactive |

| SMILES | max dye-equivalent concentration |
| --- | --- |
| COc1ccc2c(c1)CCc1c(C(=O)N3CCCC3)noc1-2 | inactive |
| CC(=O)Nc1ccn(Cc2c(F)cccc2Cl)n1 | inactive |
| O=C(Nc1cccc(F)c1)N1CCC2(CC1)CCN(S(=O)(=O)c1ccccc1)CC2 | inactive |
| COC(=O)c1cnn2c(C(F)(F)F)cc(-c3ccco3)nc12 | 970 nM (active) |
| CCCCn1c(SCc2ncc(-c3ccccc3)o2)nc2cc(S(N)(=O)=O)ccc21 | inactive |
| CC(=O)c1cccc(S(=O)(=O)N2CCC(n3nnc4cc(F)ccc43)CC2)c1 | inactive |
| CCn1c(SCC(=O)c2ccc(Cl)s2)nnc1-c1cccs1 | inactive |
| Cc1cc(N2CCCCC2)nc2ccc(Cc3ccc4nc(N5CCCCC5)cc(C)c4c3)cc12 | 45 nM (active) |
| CCOc1ccc2[nH]c(=O)c(CN(CCCO)C(C)=O)cc2c1 | 300 nM (active) |
| CCOC(=O)c1c(NC(=O)CSc2nnc(C)c(=O)[nH]2)sc2c1CCC2 | inactive |
| CCOC(=O)c1oc2ccccc2c1NC(=O)c1cccs1 | 18 nM (active) |
| CN(C)CCCn1c(N)c(C#N)c2nc(C#N)c(C#N)nc21 | 730 nM (active) |
| Cc1ccsc1CNn1cnnc1SCc1ccccc1F | inactive |
| CCCCn1c(SCC(=O)NCCc2ccc(OC)c(OC)c2)nc2c1c(=O)n(C)c(=O)n2C | inactive |
| Cc1cccn2c(=O)c3cc(C#N)c(=NC(=O)c4cccnc4)n(CC4CCCO4)c3nc12 (configuration not stated) | 3400 nM (active) |
| Cc1ccc(OCC(=O)Nc2ccc(-c3nnc(-c4ccco4)o3)cc2)cc1 | inactive |
| COCCOC(=O)C1=C(C)Nc2nc(C)nn2C1c1ccccc1 (configuration not stated) | inactive |
| CCOc1cc(NC(=O)c2ccco2)c(OCC)cc1NC(=O)COc1ccccc1 | 85 nM (active) |
| CC1(C)SC2c3ccccc3C(=O)N2[C@@H]1C(=O)NCc1ccco1 (some centres not stated) | inactive |
| O=C(CC1OC(=O)c2ccccc21)NC1CCCCC1 (configuration not stated) | inactive |
| COc1ccccc1CCn1c(=O)c(-c2cn(C)c3ccccc23)nc2cncnc21 | inactive |
| O=C(Nc1ccc(-c2nnc(-c3ccccc3)o2)cc1)c1ccc(Br)o1 | 37 nM (active) |

| SMILES | max dye-equivalent concentration |
| --- | --- |
| CCSC1=C(C#N)C(=O)n2c1cc1c2CCCC1 | inactive |
| CCc1ccccc1NC1c2ccccc2C(=O)N1c1cccnc1 (configuration not stated) | inactive |
| CC(C)CCNc1nc(N2CCCC2)c2c(c1C#N)CCN(C)C2 | 24 nM (active) |
| Cc1ccccc1N1CCN(S(=O)(=O)C[C@@]23CC[C@H](C[C@H]2NC(=O)[C@@H](N)CCS(C)(=O)=O)C3(C)C)CC1 | inactive |
| Cc1nn2c3cc(N4CCOCC4)ccc3nc2c2ccccc12 | inactive |
| Oc1ccc(Cn2cc[nH]c2=S)cc1 | inactive |
| COc1ccccc1N1CCN(C(=O)CSc2nnc(-c3ccoc3C)o2)CC1 | inactive |
| O=C(N1CCOCC1)N1CCOCC1 | inactive |
| Fc1ccc2nc(N3CCCCC3)sc2c1 | inactive |
| Cn1c(=S)c2[nH]c(SCCCc3ccccc3)nc2n(C)c1=O | 13 nM (active) |
| O=C(CN(Cc1ccccc1)C(=O)c1ccc2c(c1)OCCO2)NCc1ccc2c(c1)OCO2 | inactive |
| Cc1ccc2[nH]c3c(c2c1)CN(C(=O)CN1CCN(c2ccccc2)CC1)CC3 | inactive |
| Cc1c(C)c2cc3c4c(oc3c(C)c2oc1=O)CCCC4 | 30 nM (active) |
| COc1cccc2cc(C(C)N(CCCN3CCOCC3)C(=O)Nc3ccc(Cl)cc3)oc12 (configuration not stated) | inactive |
| CCC(C)(C)NC(=O)C(c1cccn1C)N(Cc1ccc(C)cc1)C(=O)Cn1nnc2ccccc21 (configuration not stated) | inactive |
| COC(=O)C(C)N(C#N)c1nc(C)nc(C)n1 (configuration not stated) | inactive |
| O=C1CC(c2ccccc2)C(=O)N1c1cccc(O)c1 (configuration not stated) | inactive |
| COc1ccccc1-c1nc(NCc2cccs2)c2ccccc2n1 | inactive |
| O=C(c1cc(-c2cccs2)on1)N1CCCCC1 | inactive |
| O=C(CSc1nnc(-c2cnccn2)n1Cc1ccco1)c1ccc(Cl)c(Cl)c1 | inactive |
| CCOC(=O)c1[nH]c2ccccc2c1N=C(C)N(CC)CC | inactive |
| CC(C)NS(=O)(=O)c1ccc(CCC(=O)N2CCOCC2)cc1 | inactive |

| SMILES | max dye-equivalent concentration |
| --- | --- |
| Cc1ccccc1N1C(=O)C2ON(c3ccccc3)C(c3ccncc3)C2C1=O (configuration not stated) | inactive |
| NCCNCC1CCNCC1 | inactive |
| Cc1ccc(C(c2nnnn2CS(=O)(=O)c2ccc(C)cc2)N2CCC(C(N)=O)CC2)cc1 (configuration not stated) | inactive |
| O=C(COc1cccc(-n2cnnn2)c1)NCCC1=CCCCC1 | inactive |
| c1coc(CNc2ncnc3ccccc23)c1 | inactive |
| CC1(C)CC(=O)NC=C(c2ccccc2)C1 | inactive |
| CCCCNC(=O)c1ccccc1NC(=O)c1ccccc1N(C)S(C)(=O)=O | inactive |
| CC(c1nnc(SCC(=O)Nc2sccc2C#N)n1-c1ccc(Cl)cc1)N(C)C (configuration not stated) | inactive |
| COc1ccc(CNC(=O)c2c(C)cc(=O)oc2C)cc1OC | inactive |
| Cc1cccc(-n2ncc3c(N4CCc5ccccc54)ncnc32)c1 | 18 nM (active) |
| O=C(c1cc(C(F)(F)F)cc(C(F)(F)F)c1)N1CCC2(CC1)CN(c1ccncc1)C2 | inactive |
| CC(=O)OC(C(=O)NC1CCCCC1)c1ccccc1 (configuration not stated) | inactive |
| CCN1C(=O)/C(=C\N2CCN(c3ccccc3)CC2)SC1=S | inactive |
| O=C(NCCc1ccc2c(c1)OCCO2)c1cc2ccccc2o1 | inactive |
| CCCc1[nH]nc2c1C(c1c(C)nn(-c3ccccc3)c1Cl)C(C#N)=C(N)O2 (configuration not stated) | inactive |
| COC(=O)c1[nH]c2ccccc2c1NC(=O)CN1CCCc2ccccc21 | inactive |
| O=C(NCCc1ccco1)c1nn(Cc2ccccc2)c(=O)c2ccccc12 | inactive |
| COc1ccc(/C(O)=C2/C(=O)C(=O)N(CCCN(C)C)C2c2ccccc2)cc1OC (configuration not stated) | inactive |
| CCOc1ccc(OCC)c(NC(=O)CSc2nnc(Cn3cnc4ccccc43)n2C)c1 | inactive |
